The list is a sample of the results.
aSyn 5UTR act: Activators working through SNCA 5'UTR binding (MLPCN); alpha-synuclein 5'UTR reporter, activators screen; AID 1814; activity score, % (tested at 7.5 µM), hits read low; 300,000 tested, 7.1% active; in the data active means activity score below about -60%
Numbers without * were called inactive.

SMILES | aSyn 5UTR act
S=C(Nc1ccccc1)c1ccccn1 | -165*
O=C(CSc1nnc2ccccn12)N1CCc2ccccc21 | -98*
CC(C)COc1ccc(C(=O)Nc2ncn[nH]2)cc1 | -66*
Cc1ccc(-c2nc(-c3ccccc3)no2)c(Cl)c1 | 95
Cc1ccc(OCc2cc(C(=O)N3CCCC3)no2)cn1 | -70*
COc1cccc(-c2nnc(-c3ccco3)o2)c1 | -147*
CCc1nnc(NC(=O)c2csc3c2CCC(C)C3)s1 (configuration not stated) | -67*
CCCCCC(=O)N/N=C(\C)c1ccc(N2CCCCC2)cc1 | -65*
Cc1cnc(NC(=O)COc2ccccc2)s1 | -142*
O=C(COc1ccc(Cl)cc1)Nc1ccc(Cl)cn1 | -125*
Cc1csc(NC(=O)c2ccc(S(C)(=O)=O)cc2)n1 | -91*
Nc1sc(-c2ccccc2)n[n+]1Cc1cccc2cccnc12 | 53
CC(=O)Nc1cccc(C(=O)OCC(=O)N2CCC(c3ccccc3)=N2)c1 | -89*
O=C(O)/C=C\C(=O)Nc1ccccc1C#Cc1ccc(Br)cc1 | -290*
COC(=O)Cc1ccc2sc(-c3ccccc3)nc2c1 | -208*
O=C(Nc1ccc(N2CCOCC2)cc1)c1cn2ccccc2n1 | 65
COc1cc(C2NC(=S)NC(C)=C2C(=O)Nc2ccc(C)cc2)ccc1O (configuration not stated) | -171*
CC(C)NC(=O)c1cc(-c2ccco2)on1 | -139*
O=c1c2ccccc2oc2cc(C#CC3(O)CCCCC3)ccc12 | 77
Nc1ccc(C(=O)n2c3ccccc3c3ccccc32)cc1 | 117
CCCCOc1ccc(/C(N)=N/O)cc1 | -73*
CCOC(=O)c1cnc2c(ccc3ccccc32)c1Cl | -87*
N#C/C(=C\c1cn(Cc2ccccc2)c2ccccc12)C(=O)NCc1ccco1 | 68
CCC1CCCCN1CCCNC(=O)c1ccc2nc(N3CCCCC3)sc2c1 (configuration not stated) | -280*
O=C(Nc1ccc(-c2nc3cccnc3s2)cc1)c1ccc(Cl)nc1 | -151*
SMILES | aSyn 5UTR act
O=C(NCCCc1ccccc1)c1cnc2n(c1=O)CCS2 | -125*
Nc1nonc1-n1nnc(C(=O)N/N=C/c2ccc(OCc3ccc(F)cc3)cc2)c1COc1ccccc1 | -122*
Cc1csc(NC(=O)c2cc(C)oc2C)n1 | -128*
O=C(CSc1nccn1-c1ccccc1)Nc1ccc2c(c1)OCO2 | -69*
CC(C)OCCCNC(=O)C(=O)N/N=C/c1ccc(OCc2ccccc2)cc1 | -67*
Cn1ccsc1=NC(=O)c1ccc(S(C)(=O)=O)cc1 | -62*
c1ccc(Nc2nc(-c3ccccn3)cs2)cc1 | -145*
Cc1c(OCC(=O)C(C)(C)C)ccc2c3c(c(=O)oc12)CCCC3 | -97*
Cn1c2ccccc2c(=O)c2cc(C#CC3(O)CCCCC3)ccc21 | 77
C(=C\n1nnc2ccccc21)/c1ccc[nH]1 | -72*
Cc1cc(/C=C2\Cc3ccccc3C2=O)c(C)n1-c1ccccc1 | 52
Cc1ccc(CS(=O)(=O)c2ncc(Cl)c(C(=O)Nc3ccc(OC(F)F)cc3)n2)cc1 | 61
Cc1cc(C)nc(SC2=CS(=O)(=O)c3ccccc32)n1 | -120*
CCN(CC)C(=O)Cn1cc(S(=O)(=O)CC(=O)Nc2ccc3c(c2)OCCO3)c2ccccc21 | -82*
CC(/C=C/c1ccc2c(c1)OCO2)=N/NC(=O)CNc1ccc(C)cc1 | -62*
CC(C)(C)c1ccc(/C=C/C(=O)Nc2cccnc2)cc1 | -232*
Cc1ccc2c(c1)OC(c1ccc3c(c1)OCCO3)CC2=O (configuration not stated) | -151*
C=C(C)C(=O)Nc1nnc(-c2cccs2)s1 | -94*
COCCC(=O)N1CCC(C(=O)Nc2ccc(Oc3ccccc3)nc2)CC1 | -77*
Cc1c(C(N)=O)sc2nc(-c3ccccc3)cn12 | -105*
CCOc1ccc2cc(C(=O)c3ccccc3)c(=O)oc2c1 | -161*
CCOC(=O)C(CC)/C(C)=N\NC(=O)c1ccccc1O (configuration not stated) | 93
NC(=O)CSc1nnc(-c2ccc3c(c2)OCO3)o1 | -91*
COc1cccc(/C=N/n2c(N)nc3ccccc32)c1OC | -154*
COCCCNC(=O)COc1ccc(Br)cc1Cl | -146*
SMILES | aSyn 5UTR act
Cc1ccc(C(=O)N/N=C/c2ccc(-c3cccc(C(F)(F)F)c3)o2)cn1 | 65
CCc1c(C)sc(NC(=O)c2cc(C)on2)c1C#N | -103*
C/C(CC(=O)Nc1ccccn1)=N\NC(=O)c1ccccc1O | 71
O=c1c2ccccc2sc2ccc(Cl)cc12 | -106*
CN(Cc1ccc(F)cc1)C(=O)CCc1nnc(-c2ccccc2)o1 | -91*
Cc1ccc2c(c1)COc1c3ccc(C(=O)N4CCOCC4)cc3nn1-2 | -113*
Cc1ccc(Nc2cccccc2=O)cc1 | -101*

Bioassay records from PubChem BioAssay.
